Shown are actives, neighbours in structure and some others; about 3.4% of the full set was active somewhere.
Wnt act = Wnt/beta-catenin pathway activation. AID 743398. activation, % at 9.35 µM. actives 1.2% (n = 300,000). Wnt/beta-catenin reporter cell assay, activator, plate reader; in the data active = activation above about 30%, passing the limit was not always enough; inconclusive = no clear call, values can overlap the other calls;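 also: 0% = neutral control wells and 100% = positive control wells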
Env fusion inh = HIV envelope-mediated fusion inhibition; HeLa-JRFL Env/CEM21 cell fusion, luciferase; inhibition, % at 12.3 µM; actives 1.1% (n = 360,000); AID 651610;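 active = mean replicate inhibition score of at least 50 and every replicate individually at or above 50; inconclusive = only one of the two criteria met; inactive = mean below 50 and not all replicates reaching 50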;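 also: 0% = plate neutral controls and 100% = maraviroc near 300 nM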
miR122 inh = blocks miR-122 activity in Huh7 sensor cells | Huh7 miR-122 Renilla luciferase sensor, 48 h; neutral wells = 0, positive control = 100 | activation (reporter increase), % at 12.5 µM | actives 0.3% (n = 340,000) | AID 602342;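 active = mean replicate activation score at least 90 and every replicate individually at or above 90; inconclusive = only one of the two criteria met; inactive = neither criterion met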;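 also: higher luciferase means less miR-122 activity so hits act as miR-122 inhibitors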
esBAF inh = SWI/SNF esBAF complex inhibition. actives 2% (n = 350,000). mouse ES cells, Bmi1-luciferase knock-in reporter, 24 h; 100% = twice the neutral-well signal. reporter increase, % at 12.5 µM; in the data active = activation above about 40%; inconclusive = no clear call, values can overlap the other calls;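 also: 0% = median of the plate's neutral control wells and 100% = double that signal; a rise in the Bmi1 reporter signal indicates esBAF inhibition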
MITF TRPM1 HTS = MITF TRPM1 promoter activation in melanoma cells. SK-MEL-5 TRPM1-promoter luciferase, 24 h; % of positive control, neutral wells = 0. activation, % at 12.5 µM. actives 0.75% (n = 300,000). AID 588334;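 active = mean activation of at least 80% with every replicate also reaching 80%; inconclusive = mean reaches 80% but some replicate falls short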;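 also: 0% = neutral control wells and 100% = parthenolide positive control wells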
Active calls of the source: *; [ ] = another dose, or the depositor's remark.

`Cc1ccc(OC(=O)N2CCOCC2)cc1` gave Wnt act 10, Env fusion inh -59, miR122 inh -11 and esBAF inh 22.
`Cc1noc(C(=O)Nc2ccc(F)cc2F)c1Cl` gave Wnt act 9, Env fusion inh -15, esBAF inh 19 and MITF TRPM1 HTS 16.
For COc1ccc(CC(=O)Nc2cccc3c2CCCC3)cc1 the results were Wnt act -1, Env fusion inh 10, miR122 inh 4 and esBAF inh -3.
For Cc1ccc(NC(CC(=O)c2ccccc2)C(=O)O)cc1Cl (configuration not stated) the results were Wnt act 53*, Env fusion inh -155, miR122 inh 6 and MITF TRPM1 HTS 73.
`Cc1ccc(S(=O)(=O)N(C)C[C@H]2Oc3c(NS(=O)(=O)c4ccccc4)cccc3C(=O)N([C@H](C)CO)C[C@@H]2C)cc1` gave Env fusion inh -24[16.7 µM], miR122 inh 5[16.7 µM] and esBAF inh -11.
`CN(C)S(=O)(=O)N1CCN(CC(O)COc2ccc3cc(Br)ccc3c2)CC1` (configuration not stated) gave miR122 inh -4, esBAF inh -1 and MITF TRPM1 HTS -12.
`COc1ccc(S(=O)(=O)N2CCCCC2)cc1NC(=O)CN(Cc1ccco1)Cc1ccco1` gave Wnt act 3, Env fusion inh 76*, miR122 inh 5, esBAF inh -23 and MITF TRPM1 HTS -30.
`CO[C@@H]1CN(C)C(=O)c2ccc(NC(=O)C3CCCC3)cc2OC[C@@H](C)N(C(=O)Nc2ccc(C(F)(F)F)cc2)C[C@H]1C` gave miR122 inh 17[16.7 µM] and esBAF inh 8.
Screening O=C(c1ccc2ccccc2c1O)N1CCCCC1 returned Wnt act -4, Env fusion inh 0, miR122 inh 23 and esBAF inh 56*.
`COc1ccccc1Nc1nc(-c2cccnc2)cs1` gave Wnt act 14, Env fusion inh -257, miR122 inh -10, esBAF inh 44* and MITF TRPM1 HTS 65.
For COc1ccc(S(=O)(=O)N2CCCCC2)cc1NC(=O)CN(C)C1CCCCC1 the results were Wnt act -1, Env fusion inh 24, miR122 inh -8, esBAF inh 9 and MITF TRPM1 HTS -15.
Screening CC(C)NC(=O)N1C[C@@H]2[C@H](c3ccccc31)[C@@H](CO)N2C(=O)c1ccccn1 returned miR122 inh -12[16.7 µM] and esBAF inh -3.
`CC(C)C(=O)Nc1ccc2c(c1)C(=O)N(C)[C@@H]1CC[C@H](CC(=O)NCc3ccc(F)cc3)O[C@@H]1CO2` gave Env fusion inh -2[16.7 µM], miR122 inh 1[16.7 µM] and esBAF inh -6.
For Cc1ccc2nc(-c3ccc(Cl)cc3)c(Cc3ccccc3C(F)(F)F)n2c1 the results were Wnt act 13, Env fusion inh -10, miR122 inh 22 and esBAF inh 50*.
Clc1ccc(-c2c[nH]c3ccccc23)nn1 was read as Wnt act -12, Env fusion inh -4, miR122 inh 3, esBAF inh 27 and MITF TRPM1 HTS 1.
Oc1c(C(c2ccccc2)N2CCOCC2)ccc2ccccc12 (configuration not stated) was read as Wnt act 8, Env fusion inh 72*, miR122 inh -5, esBAF inh 4 and MITF TRPM1 HTS -15.
COc1ccc(S(=O)(=O)Nc2cccc3c2O[C@@H](CN(C)Cc2ccc(C(F)(F)F)cc2)[C@H](C)CN([C@H](C)CO)C3=O)cc1 was read as Env fusion inh -116[16.7 µM], miR122 inh 102*[16.7 µM] and esBAF inh 2.
`CC1(C)CC(N2CCN(c3ccccc3)CC2)=CC(=[N+]2CCCC2)C1` gave Wnt act 22, Env fusion inh 81*, miR122 inh -3, esBAF inh -9 and MITF TRPM1 HTS -58.
For Cc1sc(NC(=O)c2ccco2)c(C(c2cccnc2)N2CCC(C)CC2)c1C (configuration not stated) the results were Wnt act 2, Env fusion inh 62*, miR122 inh -20, esBAF inh 5 and MITF TRPM1 HTS -31.
For CCOC(=O)c1oc2ccccc2c1N the results were Wnt act 4, Env fusion inh -48, miR122 inh 10 and MITF TRPM1 HTS 43.
Screening CC1C(=O)N(Cc2ccc([N+](=O)[O-])cc2)c2ccccc2N1C(=O)c1c(F)cccc1F (configuration not stated) returned Wnt act 1, Env fusion inh 78*, miR122 inh 4, esBAF inh 1 and MITF TRPM1 HTS 3.
Screening CCCC(=O)Nc1ccc2c(c1)OC[C@H](C)N(C(=O)c1ccccc1F)C[C@@H](C)[C@@H](OC)CN(C)C2=O returned miR122 inh -9[16.7 µM] and esBAF inh -1.
Screening Cc1c(C(=S)Nc2ccccc2)cnn1-c1ccccc1 returned Wnt act inconclusive, Env fusion inh -35, miR122 inh 25 and MITF TRPM1 HTS 96*.
COc1ccc2nc(Nc3nc(CSc4nc5ccccc5[nH]4)cc(=O)[nH]3)nc(C)c2c1 was read as Env fusion inh 86*, miR122 inh -4 and MITF TRPM1 HTS -45.
Screening C[C@@H]1CCCCO[C@@H](CN(C)CC2CC2)[C@@H](C)CN([C@H](C)CO)C(=O)c2cc(NS(=O)(=O)c3cccs3)ccc2O1 returned Env fusion inh -7[16.7 µM], miR122 inh 4[16.7 µM] and esBAF inh 6.
Screening CO[C@@H]1CN(C)C(=O)c2ccc(NS(=O)(=O)c3ccccc3F)cc2OC[C@H](C)NC[C@@H]1C returned Env fusion inh 3[16.7 µM] and esBAF inh -2.
Screening O=C(C[C@H]1C[C@@H]2c3cc(NC(=O)NC4CCCC4)ccc3O[C@@H]2[C@@H](CO)O1)NCc1ccc(Cl)cc1 returned miR122 inh -7[16.7 µM] and esBAF inh 8.
Screening O=C(Nc1nc2ccccc2s1)c1ccc2sc([C@H]3C[C@H](O)[C@@H](CO)O3)nc2c1 returned Wnt act 5, Env fusion inh -27, miR122 inh 0 and esBAF inh 55*.
For CO[C@H]1CN(C)C(=O)c2ccc(NC(C)=O)cc2OC[C@H](C)N(C(=O)c2ccc(F)cc2)C[C@H]1C the results were Env fusion inh 9[16.7 µM], miR122 inh -7[16.7 µM] and esBAF inh 0.
CCC(C)C(=O)Nc1nc2ccc(OC)cc2s1 (configuration not stated) was read as Wnt act 43*, Env fusion inh -59 and miR122 inh 1.
For COc1cccc(NC(=O)N[C@@H]2C=C[C@H](CC(=O)N3CCN(C)CC3)O[C@H]2CO)c1 the results were Env fusion inh -9[16.7 µM] and esBAF inh -3.
Screening COc1cccc(-c2nnc(NC(=O)c3ccco3)s2)c1 returned Wnt act 35*, Env fusion inh -31, miR122 inh 3, esBAF inh 12 and MITF TRPM1 HTS 58.
NC(=O)C1CCN(c2nc(-c3cccc(N)c3)cs2)CC1 was read as Wnt act 9, Env fusion inh -121, miR122 inh -4, esBAF inh 81* and MITF TRPM1 HTS 52.

Screening data as filed in PubChem BioAssay.
